How the values were obtained:
[1] = test system: Vero E6 infected with SARS-CoV-2; experiment: morphology score (similarity to uninfected cells); higher = more like uninfected cells; conditions: 24 h
[2] = test system: Vero E6 infected with SARS-CoV-2; experiment: SARS-CoV-2 infection rate relative to infected DMSO; higher = more infection, active = 60 or less; conditions: 24 h

Row | Compound | morphology score [1] | SARS-CoV-2 infection rate [2]
1 | CC(C)(C)C(=O)OCOC(=O)[C@@H]1N2C(=O)[C@@H](NC(=O)[C@H](N)c3ccccc3)[C@H]2SC1(C)C [pivampicillin] (10 µM) | 0.0461 | 106% (inactive)
2 | CC(C)n1nccc1-c1ncccc1COc1cccc(O)c1C=O [voxelotor] (10 µM) | 0.188 | 102% (inactive)
3 | COc1ccc(NS(=O)(=O)c2ccc(/N=N/c3ccc(O)c(C(=O)O)c3)cc2)nn1 [salazodine] (10 µM) | 0.0596 | 113% (inactive)
4 | COc1ccc(-c2c(C)c(C(=O)NN3CCCCC3)nn2-c2ccc(Cl)cc2Cl)cc1 (10 µM) | 0.154 | 86% (inactive)
5 | Nc1nnc(Sc2ncc([N+](=O)[O-])s2)s1 (0.833333 µM) | 0.248 | 90.5% (inactive)
6 | Oc1ccc(C(O)CNCCCCCCNCC(O)c2ccc(O)c(O)c2)cc1O (configuration not stated) [hexoprenaline] (10 µM) | 0.0624 | 116% (inactive)
7 | Cc1nnc(-c2ccc3occ(-c4ccc([S+](C)[O-])cc4)c3c2)o1 (configuration not stated) (10 µM) | -0.00242 | 92.5% (inactive)
8 | O=C(O)CCC(=O)Nc1ccc(S(=O)(=O)Nc2nccs2)cc1 [succinylsulfathiazole] (10 µM) | 0.0689 | 100% (inactive)
9 | CC(C)CN(C[C@@H](O)[C@H](Cc1ccccc1)NC(=O)O[C@H]1CCOC1)S(=O)(=O)c1ccc(N)cc1 [amprenavir] (10 µM) | 0.0911 | 110% (inactive)
10 | O=c1ccc2ccccc2o1 [coumarin] (10 µM) | 0.114 | 89.5% (inactive)
11 | O=C1c2ccccc2S(=O)(=O)N1CCCCN1CCN(c2ncccn2)CC1 [ipsapirone] (10 µM) | -0.0209 | 102% (inactive)
12 | CCCNS(=O)(=O)Nc1ncnc(OCCOc2ncc(Br)cn2)c1-c1ccc(Br)cc1 [macitentan] (10 µM) | -0.0952 | 112% (inactive)
13 | FC(F)(F)c1ccc(N2CCNCC2)nc1Cl (10 µM) | 0.273 | 89.5% (inactive)
14 | CCN(CC)C(=S)SSC(=S)N(CC)CC [disulfiram] (10 µM) | 0.548 | 23% (active)
15 | CCCCN(CCCC)C(=O)CN1C[C@H](c2ccc3c(c2)OCO3)[C@@H](C(=O)O)[C@@H]1c1ccc(OC)cc1 [atrasentan] (10 µM) | 0.0179 | 108% (inactive)
16 | CSc1ccc(C(=O)c2[nH]c(=O)[nH]c2C)cc1 [enoximone] (10 µM) | 0.104 | 88.5% (inactive)
17 | O=C(O)c1c(Cl)c(Cl)c(Cl)c(Cl)c1-c1c2cc(I)c(=O)c(I)c-2oc2c(I)c(O)c(I)cc12 [rose-bengal] (0.833333 µM) | 0.318 | 98.2% (inactive)
18 | Cc1cccn2c(=O)c(-c3nnn[nH]3)cnc12 [pemirolast] (10 µM) | 0.106 | 94.5% (inactive)
19 | CCN1C(=O)CNc2ncc(-c3ccc(-c4nc[nH]n4)nc3C)nc21 (10 µM) | -0.0465 | 96.5% (inactive)
20 | CC(O)CC(=O)O (stereo not drawn) [beta-hydroxybutyrate] (10 µM) | -0.0603 | 116% (inactive)
21 | Cn1cc(C(=O)OCC2CCN(CCNS(C)(=O)=O)CC2)c2ccccc21 (10 µM) | 0.228 | 96% (inactive)

Row | Compound | morphology score [1] | SARS-CoV-2 infection rate [2]
22 | O=C(NC(NC(=S)Nc1ccc(F)c([N+](=O)[O-])c1)C(Cl)(Cl)Cl)C(c1ccccc1)c1ccccc1 (configuration not stated) (0.833333 µM) | 0.0472 | 104% (inactive)
23 | COc1ccc2c(C(=S)N(C)CC(=O)O)cccc2c1C(F)(F)F [tolrestat] (10 µM) | -0.0111 | 108% (inactive)
24 | N[C@@H](Cc1cc(CP(=O)(O)O)cc(-c2ccccc2Cl)c1)C(=O)O (10 µM) | 0.0155 | 97.5% (inactive)
25 | CN(Cc1cc(Br)cc(Br)c1N)C1CCCCC1 [bromhexine] (10 µM) | -0.0228 | 102% (inactive)
26 | COC(=O)[C@H](Cc1cccc(C(=N)N)c1)[C@@H](C)NC(=O)c1ccc(-c2cc[n+]([O-])cc2)cc1 [otamixaban] (10 µM) | -0.0764 | 100% (inactive)
27 | O=c1c(O)c(-c2ccc(O)cc2O)oc2cc(O)cc(O)c12 [morin] (10 µM) | 0.0742 | 108% (inactive)
28 | COc1ccc2[nH]c([S@@+]([O-])Cc3ncc(C)c(OC)c3C)nc2c1 [esomeprazole] (10 µM) | -0.181 | 110% (inactive)
29 | CCOC(=O)[C@@H](C)Oc1cccc2c(=O)n(CC(=O)Nc3ccc4c(c3)OCCO4)ccc12 (10 µM) | -0.204 | 108% (inactive)
30 | CCCCCCCCCCCC(=O)N(CCO)CCO [lauric-diethanolamide] (10 µM) | -0.121 | 108% (inactive)
31 | CON(C)C(=O)N1N=C(c2cc(F)ccc2F)S[C@@]1(CCCN)c1ccccc1 [filanesib] (0.833333 µM) | -0.306 | 99% (inactive)
32 | Brc1c(NC2=NCCN2)ccc2nccnc12 [brimonidine] (10 µM) | 0.0346 | 106% (inactive)
33 | O=C(CCCCC(=O)Nc1c(I)cc(I)c(C(=O)O)c1I)Nc1c(I)cc(I)c(C(=O)O)c1I [iodipamide] (10 µM) | 0.0415 | 93% (inactive)
34 | OCCCNc1ccccc1 [3-anilinopropan-1-ol] (10 µM) | -0.164 | 110% (inactive)
35 | CCOC(=O)C1=C(C)NC(C)=C(C(=O)OC)[C@@H]1c1cccc([N+](=O)[O-])c1 (racemic) [nitrendipine] (10 µM) | -0.062 | 112% (inactive)
36 | c1ccc(-c2nc(CN3CCN(c4ncccn4)CC3)c[nH]2)cc1 (10 µM) | -0.0694 | 107% (inactive)
37 | CN(C[C@@H]1COCCO1)S(=O)(=O)Nc1ccc2ccc3ncc(-c4cnn(C)c4)cc3c(=O)c2c1 (0.833333 µM) | 0.0936 | 111% (inactive)
38 | Nc1ncnc2nc(-c3ccc(N4CCOCC4)nc3)cc(-c3cccc(Br)c3)c12 (10 µM) | 0.0544 | 108% (inactive)
39 | C[C@@H]1O[C@@H]1P(=O)(O)O (10 µM) | 0.00316 | 104% (inactive)
40 | COc1ccc(C(=O)CC2(O)C(=O)Nc3c(Cl)ccc(Cl)c32)cc1 (configuration not stated) (0.833333 µM) | 0.00554 | 95% (inactive)
41 | O=C(O)CCCCC(CCSCc1ccccc1)SCc1ccccc1 (configuration not stated) (10 µM) | 0.195 | 104% (inactive)
42 | O.O.O.O.O=C([O-])CC(O)(CC(=O)[O-])C(=O)[O-].[Li+].[Li+].[Li+] [lithium-citrate] (10 µM) | 0.239 | 89% (inactive)

Row | Compound | morphology score [1] | SARS-CoV-2 infection rate [2]
43 | C[C@@H]1CC[C@@]2(OC1)O[C@H]1C[C@H]3[C@@H]4CC=C5C[C@@H](O)CC[C@]5(C)[C@H]4CC[C@]3(C)[C@H]1[C@@H]2C [diosgenin] (10 µM) | 0.114 | 106% (inactive)
44 | CC(C)n1nc(C#Cc2ccccc2)c2c(N)ncnc21 (10 µM) | 0.471 | 69.5% (inactive)
45 | O=c1[nH]nc2c3c(cccc13)N=C(CN1Cc3ccccc3C1)N2 (10 µM) | 0.219 | 91% (inactive)
46 | CN(C/C=C/C#CC(C)(C)C)Cc1cccc2ccccc12 [terbinafine] (10 µM) | 0.413 | 81% (inactive)
47 | Cc1ccnc(NC(=O)C(C)c2cccc(C(=O)c3ccccc3)c2)c1 (configuration not stated) [piketoprofen] (10 µM) | -0.109 | 107% (inactive)
48 | CC(C)Nc1cccnc1N1CCN(C(=O)c2cc3cc(NS(C)(=O)=O)ccc3[nH]2)CC1 [delavirdine] (10 µM) | 0.0195 | 110% (inactive)
49 | CC(C)[C@H]1C(=O)N[C@@H](CCCNC(=N)N)C(=O)NCC(=O)N[C@@H](CC(=O)O)C(=O)N[C@H](Cc2ccccc2)C(=O)N1C [cilengitide] (10 µM) | -0.377 | 109% (inactive)
50 | Nc1cc2c3ccccc3ccc2c2ccccc12 [6-aminochrysene] (10 µM) | 0.144 | 101% (inactive)
51 | CC(C)(O)c1ccn2c(-c3ccc(F)c(-c4ccc(F)cc4C#N)c3)cnc2c1F (10 µM) | -0.0136 | 108% (inactive)
52 | Cc1ccc(-n2nc(C(C)(C)C)cc2NC(=O)NCc2cc(F)ccc2Oc2ccc3c(cnn3CCO)c2)cc1 [pexmetinib] (0.833333 µM) | 0.226 | 105% (inactive)
53 | CC(N)Cc1ccc(O)cc1 (configuration not stated) [hydroxyamphetamine] (10 µM) | -0.0633 | 104% (inactive)
54 | Cc1c(O)cccc1C(=O)N[C@@H](CSc1ccccc1)[C@H](O)CN1C[C@H]2CCCC[C@H]2C[C@H]1C(=O)NC(C)(C)C [nelfinavir] (10 µM) | 0.722 | 47.5% (active)
55 | CCOC(=O)c1ccc(-c2ccc(OC(=O)N(C)Cc3cccc(-c4ccncc4)c3)cc2)cc1 (10 µM) | 0.0201 | 104% (inactive)
56 | CCSc1ccc2c(c1)N(CCCN1CCN(C)CC1)c1ccccc1S2 [thiethylperazine] (10 µM) | 0.722 | 29.5% (active)
57 | O=C(NC1CCN(CCCCC2(C(=O)NCC(F)(F)F)c3ccccc3-c3ccccc32)CC1)c1ccccc1-c1ccc(C(F)(F)F)cc1 [lomitapide] (0.833333 µM) | 0.223 | 87.5% (inactive)
58 | COC(=O)C1=C(C)NC(C)=C(C(=O)OC)C1c1ccccc1[N+](=O)[O-] [nifedipine] (10 µM) | -0.0637 | 106% (inactive)
59 | CCN(CC)CCCC(C)Nc1nc(C)cc(Nc2ccc3nc(C)cc(N)c3c2)n1 (configuration not stated) (10 µM) | -0.115 | 110% (inactive)
60 | CCCCCCOC(=O)NC(=N)c1ccc(NCc2nc3cc(C(=O)N(CCC(=O)OCC)c4ccccn4)ccc3n2C)cc1 [dabigatran-etexilate] (10 µM) | 0.027 | 98.5% (inactive)
61 | CC1(C)Oc2ccc(C#N)cc2[C@H](N(Cc2ncc[nH]2)c2ccc(Cl)cc2)[C@H]1O (10 µM) | 0.455 | 81% (inactive)

Source: the supplement of paper PMC13380429
